Reference: PubChem BioAssay (NCATS)
Results filed as inconclusive are left out. Calls of active or inactive are those of the source. Calls follow the shape of the dose curve; as a rule, active = well fitted curve in the direction sought with a large enough effect; inconclusive = small, poorly fitted or top-dose-only effect, or another doubt; inactive = no such curve, though single readings can be large; an effect the other way counts as inactive or inconclusive.

Assays:
[1] = test system: NIH3T3; experiment: qHTS assay to identify novel small-molecules to repurpose for Merkel cell carcinoma treatment (AID 1296009); conditions: MCC and control cell lines, CellTiter-Glo viability, 72 h; at 44.8 µM (top of the series) unless noted; also: nearly all actives have a fitted effect of over 60% in size
Method in brief: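 Cell viability, measured as CellTiter-Glo luminescence, was normalized between DMSO and no-cell wells. The cells had been exposed to 8- or 11-point compound dilutions for 72 hr at 37 degree celsius.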

[2] = test system: C33A; experiment: Primary qHTS to identify gynecologic anti-cancer compounds using libraries of approved drugs and bioactive compounds (AID 1345084); conditions: Gynecologic cancer cell panel viability, ATPlite luminescence, 48 h; series mostly up to 57.5 µM; also: % is scaled to controls: 0 for no effect and ±100 for the full control effect; nearly all actives have a fitted effect of over 55% in size
Method in brief: (§1)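 Measured: luminescence after ATPlite addition (15 min, RT). Exposure: 48 h, 37 C, 5% CO2.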

[3] = test system: CAOV3; experiment: as above; conditions: Gynecologic cancer cell panel viability, ATPlite luminescence, 48 h; series mostly up to 57.5 µM
Method in brief: as §1

[4] = test system: CASKI; experiment: as above; conditions: Gynecologic cancer cell panel viability, ATPlite luminescence, 48 h; series mostly up to 57.5 µM
Method in brief: as §1

[5] = test system: Es-2; experiment: as above; conditions: Gynecologic cancer cell panel viability, ATPlite luminescence, 48 h; series mostly up to 57.5 µM
Method in brief: as §1

[6] = test system: HeLa; experiment: as above; conditions: Gynecologic cancer cell panel viability, ATPlite luminescence, 48 h; series mostly up to 57.5 µM
Method in brief: as §1

[7] = test system: Hek293T; experiment: as above; conditions: Gynecologic cancer cell panel viability, ATPlite luminescence, 48 h, control line for the selectivity index; series mostly up to 57.5 µM
Method in brief: as §1

CC(CCC1(O)OC2CC3C4CCC5CC(O[C@@H]6O[C@H](CO)[C@@H](O)[C@H](O)[C@H]6O[C@@H]6OC[C@@H](O)[C@H](O)[C@H]6O)C(O)CC5(C)C4CCC3(C)C2C1C)CO[C@@H]1O[C@H](CO)[C@@H](O)[C@H](O)[C@H]1O (stereo partly drawn)
inactive: outcome [1] inactive [at 9.27 µM] | activity change, negative = cytotoxicity [2] 4.8% [at 11.6 µM] | activity change, negative = cytotoxicity [3] 10.9% [at 11.6 µM] | activity change, negative = cytotoxicity [4] 14.6% [at 11.6 µM] | activity change, negative = cytotoxicity [5] -0.82% [at 11.6 µM] | activity change, negative = cytotoxicity [6] -1.03% [at 11.6 µM] | activity change, negative = cytotoxicity [7] -3.21% [at 11.6 µM]

CCOC(=O)Nc1nc2ccccc2[nH]1
inactive: outcome [1] | Potency [2] | Potency [3] | Potency [4] | Potency [5] | Potency [6] | Potency [7]

C/C1=C\C[C@H](O[C@@H]2O[C@H](CO)[C@@H](O)[C@H](O)[C@H]2O)/C(C)=C/[C@H]2OC(=O)[C@H](C)[C@@H]2CC1
inactive: outcome [1] inactive [at 17.4 µM] | Potency [2] | Potency [3] | Potency [4] | Potency [5] | Potency [6] | Potency [7]

CC1(C)CCCC2(C)C(CO)C3CCC2C31 (stereo not drawn)
inactive: outcome [1] | Potency [2] | Potency [3] | Potency [4] | Potency [5] | Potency [6] | Potency [7]

O=C(O)CCc1cccc(O[C@@H]2O[C@H](CO)[C@@H](O)[C@H](O)[C@H]2O)c1O
inactive: outcome [1] | Potency [2] | Potency [3] | Potency [4] | Potency [5] | Potency [6] | Potency [7]

CC(C)(OC1OC(CO)C(O)C(O)C1O)C1CCC(O)(CO)C2CC(O)C(C)(O)C2C1 (stereo not drawn)
inactive: outcome [1] inactive [at 17.4 µM] | Potency [2] | Potency [3] | Potency [4] | Potency [5] | Potency [6] | Potency [7]

COC(=O)[C@H](CC1C=NC=N1)NCC12CC3CC(CC(C3)C1)C2 (stereo partly drawn)
inactive: outcome [1] | Potency [2] | Potency [3] | Potency [4] | Potency [5] | Potency [6] | Potency [7]

CC1CCC2(O1)C(C)(C)CC(O[C@@H]1O[C@H](CO[C@@H]3OC[C@](O)(CO)[C@H]3O)[C@@H](O)[C@H](O)[C@H]1O)CC2(C)O (stereo partly drawn)
inactive: outcome [1] inactive [at 17.4 µM] | Potency [2] | Potency [3] | Potency [4] | Potency [5] | Potency [6] | Potency [7]

CC(=O)OCC1=C[C@H](O)[C@@H]2C(C(=O)O)=CO[C@@H](O[C@@H]3O[C@H](CO)[C@@H](O)[C@H](O)[C@H]3O)[C@H]12
inactive: outcome [1] inactive [at 17.4 µM] | Potency [2] | Potency [3] | Potency [4] | Potency [5] | Potency [6] | Potency [7]

COC(=O)c1cc(CN2CCN(C(=N)N)CC2)cc(C(=O)N2CCN(C(=O)c3ccc(C(=N)N)cc3)CC2)c1
inactive: outcome [1] | Potency [2] | Potency [3] | Potency [4] | Potency [5] | Potency [6] | Potency [7]

CN(C)c1cccc(-c2c3c(=O)n(-c4ccccc4Cl)[nH]c3cc(=O)n2C)c1
inactive: outcome [1] | Potency [2] | Potency [3] | Potency [4] | Potency [5] | Potency [6] | Potency [7]

COc1cc(COC2OC(CO)C(O)C(O)C2O)cc(OC)c1O (stereo not drawn)
inactive: outcome [1] | Potency [2] | Potency [3] | Potency [4] | Potency [5] | Potency [6] | Potency [7]

CC(/C=C/[C@]1(O)[C@@]2(C)CO[C@@]1(C)C[C@@H](O)C2)=C\C(=O)O[C@@H]1O[C@H](CO)[C@@H](O)[C@H](O)[C@H]1O
inactive: outcome [1] inactive [at 17.4 µM] | Potency [2] | Potency [3] | Potency [4] | Potency [5] | Potency [6] | Potency [7]

C=C1C(=O)OC2CC(C)=C(C(C)CCCO[C@@H]3O[C@H](CO)[C@@H](O)[C@H](O)[C@H]3O)C(O)C12 (stereo partly drawn)
inactive: outcome [1] inactive [at 17.4 µM] | Potency [2] | Potency [3] | Potency [4] | Potency [5] | Potency [6] | Potency [7]

CCC(=O)N[C@@H]1Cc2ccccc2[C@H](c2ccccc2)C1
inactive: outcome [1] | Potency [2] | Potency [3] | Potency [4] | Potency [5] | Potency [6] | Potency [7]

O=C(O[C@H]1[C@@H]2C[C@@H]3OC[C@@](O)([C@H]2[C@H](O[C@@H]2O[C@H](CO)[C@@H](O)[C@H](O)[C@H]2O)O3)[C@@H]1O)c1ccccc1
inactive: outcome [1] inactive [at 17.4 µM] | Potency [2] | Potency [3] | Potency [4] | Potency [5] | Potency [6] | Potency [7]

COC(=O)[C@@]1(O)C=CC[C@@H]2[C@@]3(C)C[C@@H](c4ccoc4)OC(=O)[C@H]3CC[C@]21C
inactive: outcome [1] | Potency [2] | Potency [3] | Potency [4] | Potency [5] | Potency [6] | Potency [7]

CNC(=O)Nc1ccc(OC)c(NC(=O)NC(=O)c2cc(F)c(F)cc2Cl)c1
inactive: outcome [1] | Potency [2] | Potency [3] | Potency [4] | Potency [5] | Potency [6] | Potency [7]

CC(=O)OC1C(O)C(C)=C(CCC(C)CC(=O)O)C2(C)CCCC(C)(C)C12 (stereo not drawn)
inactive: outcome [1] | Potency [2] | Potency [3] | Potency [4] | Potency [5] | Potency [6] | Potency [7]
